A selection: hits, their analogues and other compounds. The true share with any hit is near 2.2%.
Vaccinia Venus: inhibitors of vaccinia virus (Venus reporter); Potency, µM (titrated, usually from 36.5 µM), for the others: at the top dose activity change, negative = inhibition, hits mostly inhibitors; Vaccinia virus Venus reporter expression, fluorescence; AID 720580; hit rate 0.46% among 330,000; calls by dose curve; tested in A549 cells; further: nearly all actives have a fitted effect of over 30% in size
VACV mCherry inh: inhibitors of vaccinia virus infection (mCherry reporter signal); Potency, µM (highest dose often 36.5 µM), without a hit: at the highest dose activity change, negative = inhibition, hits mostly inhibitors; Vaccinia virus mCherry reporter infection, fluorescence; hit rate 0.63% among 310,000; calls by dose curve; tested in A549 cells; further: nearly all actives have a fitted effect of over 35% in size
FMDV inh: antivirals against foot and mouth disease virus; AID 1159524; FMDV antiviral cell-based qHTS; Potency, µM (highest dose often 57.9 µM), for the others: top-dose activity change, negative = inhibition, actives largely listed as inhibitors; hit rate 1.2% among 410,000; calls by dose curve; tested in HEK293T cells; further: read-out not given here; nearly all actives have a fitted effect of over 45% in size
FBPA Giardia inh: Giardia lamblia aldolase inhibition; A8B2U2; purified Giardia FBPA; Potency, µM (highest dose often 59.6 µM), without a hit: at the top dose activity, negative = inhibition, most hits filed as inhibitors; hit rate 0.71% among 290,000; active means well fitted inhibition curve with a large enough effect; inconclusive means small, poorly fitted or top-dose-only effect, or effect the other way; further: nearly all actives have a fitted effect of over 55% in size
Target sequence (A8B2U2 whole entry, looked up): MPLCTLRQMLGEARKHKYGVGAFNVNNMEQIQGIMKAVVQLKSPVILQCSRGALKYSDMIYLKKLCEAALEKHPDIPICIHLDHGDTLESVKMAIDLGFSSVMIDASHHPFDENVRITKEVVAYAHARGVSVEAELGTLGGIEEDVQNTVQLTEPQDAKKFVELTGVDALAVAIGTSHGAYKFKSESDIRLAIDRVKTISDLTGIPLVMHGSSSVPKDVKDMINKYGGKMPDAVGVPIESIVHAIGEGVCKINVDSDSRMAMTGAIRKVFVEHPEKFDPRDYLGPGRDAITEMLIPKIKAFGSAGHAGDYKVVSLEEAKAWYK
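40 nM FBPA preincubated 10 min at RT with compound (up to 57.5 uM final), then substrate plus GAPDH/TPI/NAD/arsenate coupling and diaphorase/resazurin added. Fluorescence read after 20 min at RT, 525/598 nm.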
* hit, by the source's call; ! = a repeat was not active. On the % scale 0 is the no-effect control and ±100 the full control effect; potency means the concentration at half of the fitted maximal effect.

Results for CN1C(=O)C(Cl)(Cl)C(=O)c2ccccc21 ?
Vaccinia Venus: -7%; VACV mCherry inh: -8%; FMDV inh: 28µM*; FBPA Giardia inh: 5µM*

How did Cc1csc(NC(=O)CSc2nnc(-c3ccccc3)o2)n1 do in these assays?
Vaccinia Venus: -13%; VACV mCherry inh: -3%; FMDV inh: 34%; FBPA Giardia inh: 0%

What do the screens show for `Cc1ccc(C(=O)NCc2ccc(N3CCN(C(=O)OC(C)(C)C)CC3)cc2)cc1`?
Vaccinia Venus: -7%; VACV mCherry inh: inactive; FMDV inh: inconclusive; FBPA Giardia inh: 2%

Results for CCC(=O)Nc1ccc(N2CCN(C(=O)c3cccs3)CC2)cc1 ?
FMDV inh: -4%; FBPA Giardia inh: 0%

What do the screens show for `COc1ccc(OCc2cccc(C(=O)NN)c2)cc1`?
Vaccinia Venus: -5%; VACV mCherry inh: inactive; FMDV inh: 8.9µM*; FBPA Giardia inh: -10%

What do the screens show for `CCCCn1nnc(NC(=O)c2ccc(-c3ccccc3[N+](=O)[O-])o2)n1`?
Vaccinia Venus: -10%; VACV mCherry inh: inactive; FMDV inh: 39%; FBPA Giardia inh: -10%

Results for O=C(CN1CCN(S(=O)(=O)c2ccc(Cl)cc2)CC1)c1ccc(O)c(O)c1 ?
FMDV inh: -19%

How did COc1ccc(Oc2ncc3nc(C)c(=O)n(C[C@H]4CCCO4)c3n2)cc1 do in these assays?
FMDV inh: -30%; FBPA Giardia inh: -6%

How did O=C1c2ccccc2C(=O)N1c1cccc(N2C(=O)c3ccccc3C2=O)n1 do in these assays?
Vaccinia Venus: -10%; VACV mCherry inh: -9%

What do the screens show for `O=C(O)c1c(Cl)c(Cl)c(Cl)c(Cl)c1-c1c2cc(I)c(=O)c(I)c-2oc2c(I)c(O)c(I)cc12`?
FBPA Giardia inh: -16%

How did COCc1c(C(=O)N2CCN(c3ccccc3)CC2)cnn1-c1nccc(-c2ccco2)n1 do in these assays?
Vaccinia Venus: -11%; VACV mCherry inh: -21%; FMDV inh: 1%

What do the screens show for `Oc1ccccc1C1C=C(c2ccc3c(c2)OCO3)NC(c2cccc(Cl)c2)N1` (configuration not stated)?
Vaccinia Venus: -6%; VACV mCherry inh: 28%

Results for Cc1oc(-c2ccc(Cl)cc2)nc1CN1CCC(C(=O)NCCCN2CCN(c3cccc(Cl)c3)CC2)CC1 ?
Vaccinia Venus: 14µM*; VACV mCherry inh: inconclusive; FMDV inh: 25µM*

How did Cc1ccc(S(=O)(=O)N2CCN(c3nc(-c4cccs4)nc4ccccc34)CC2)c(C)c1 do in these assays?
Vaccinia Venus: -5%; VACV mCherry inh: -12%

Results for CCOC(=O)C(CC)Sc1ccc2nnc(-c3ccc(F)cc3)n2n1 (configuration not stated) ?
Vaccinia Venus: 6%; VACV mCherry inh: -21%

What do the screens show for `Cc1ccc(NS(=O)(=O)c2ccc3c(c2)NC(=O)CCS3)cc1C`?
Vaccinia Venus: 0.89µM*; VACV mCherry inh: inconclusive; FMDV inh: -16%

How did Cc1ccc(S(=O)(=O)N2CCN(c3nc(-c4ccnnc4)nc4ccccc34)CC2)cc1 do in these assays?
Vaccinia Venus: -12%; VACV mCherry inh: inactive

How did Cc1c(C(=O)OCC2CCCO2)[nH]c2c1C(=O)CC(c1ccc(N(C)C)cc1)C2 (configuration not stated) do in these assays?
Vaccinia Venus: -21%; VACV mCherry inh: -18%; FMDV inh: 20µM*; FBPA Giardia inh: -28%

What do the screens show for `COc1cc(CNC2CCCC2)cc(Cl)c1OCc1ccccc1F`?
Vaccinia Venus: 16µM*; VACV mCherry inh: inconclusive; FBPA Giardia inh: -1%

How did COc1cccc(-c2cc(C(=O)Nc3cnn(Cc4ccc(Cl)cc4Cl)c3)no2)c1 do in these assays?
Vaccinia Venus: 11µM*; VACV mCherry inh: inconclusive; FMDV inh: -12%

How did CCCCn1c(=O)n(CC2CCC(C(=O)NCCCOC)CC2)c(=O)c2sccc21 (configuration not stated) do in these assays?
Vaccinia Venus: -2%; VACV mCherry inh: -15%; FMDV inh: -12%

How did CC1(C)CC(NC(=O)c2coc(=O)c(Br)c2)CC(C)(C)N1 do in these assays?
Vaccinia Venus: 9%; FMDV inh: 32µM*; FBPA Giardia inh: 7%

How did Cc1ccc(C2CC(c3cccs3)=NN2C(=O)CCl)cc1 (configuration not stated) do in these assays?
Vaccinia Venus: -11%; VACV mCherry inh: inconclusive; FMDV inh: 18µM*; FBPA Giardia inh: 10%

Results for O=C(NC1=NCCS1)C1COc2ccccc2O1 (configuration not stated) ?
Vaccinia Venus: 6%; VACV mCherry inh: -5%; FMDV inh: 10µM*; FBPA Giardia inh: 4%

How did O=C(NC(Cc1c[nH]c2ccccc12)C(=O)Nc1ccc(F)c([N+](=O)[O-])c1)c1cccs1 (configuration not stated) do in these assays?
Vaccinia Venus: 3%; VACV mCherry inh: 2.5µM*; FMDV inh: -24%; FBPA Giardia inh: -4%

What do the screens show for `Cc1nc([N+](=O)[O-])c(Br)n1CC(=O)c1cccc([N+](=O)[O-])c1`?
Vaccinia Venus: inconclusive; VACV mCherry inh: inconclusive; FMDV inh: 32µM*; FBPA Giardia inh: -2%

What do the screens show for `COc1ccccc1NC(=O)CSc1nc2ccccc2c(=O)n1C`?
FMDV inh: 14µM*; FBPA Giardia inh: 1%

Results for COc1cc(NS(=O)(=O)c2cccc([N+](=O)[O-])c2)c2ncccc2c1 ?
FBPA Giardia inh: 16µM*

Results for COCCn1c(SCC(=O)Nc2ccc(Cl)c(S(=O)(=O)N(C)C)c2)nc2ccccc21 ?
Vaccinia Venus: inconclusive; VACV mCherry inh: -12%; FMDV inh: 28µM*; FBPA Giardia inh: 0%

What do the screens show for `Cc1nc(NCc2cnn(C)c2C)sc1-c1ccn(CC2COc3ccccc3O2)n1` (configuration not stated)?
Vaccinia Venus: -3%; VACV mCherry inh: -12%; FMDV inh: -29%

Results for COCCn1c(=O)c(-c2ccc(F)cc2)nc2cnc(N3CCOCC3)nc21 ?
FMDV inh: -16%; FBPA Giardia inh: 6%

Bioassay records deposited in PubChem by National Center for Advancing Translational Sciences (NCATS).
